Source: PubChem BioAssay AID624417 (National Center for Advancing Translational Sciences (NCATS), 2012)
Out of some 410,000 compounds screened, about 6,400 (1.6%) were called active. About 20% were inconclusive and are not listed. The sample as a whole holds a higher share of actives than the screen did. Values without a mark were called inactive. The call rests on the fitted dose curve; in most records, active means well fitted inhibition curve with a large enough effect; inconclusive means small, poorly fitted or top-dose-only effect; inactive means no such curve, though single readings can be large or run the other way.

Biological target: Glucagon-like peptide 1 receptor (Homo sapiens) (UniProt P43220)
Assay: qHTS of GLP-1 Receptor Inverse Agonists (Inhibition Mode); further: nearly all actives have a fitted effect of over 55% in size
Settings: HEK293 GLP-1R CRE-luciferase, luminescence, 24 h, GLP-1R form is constitutively active; series mostly up to 38.3 µM; activity change, negative = inhibition: at the top concentration
In short: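 Cells are plated, allowed 12 hours at 37 deg C, then treated with compounds for 24 hr before luciferase detection reagent is added and luminescence is read after 12 min at room temperature. The HEK293 line carries constitutively active GLP-1R with a cAMP-responsive reporter.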
On the % scale 0 is the no-effect control and ±100 the full control effect; potency means the concentration at half of the fitted maximal effect.

Sequence of Glucagon-like peptide 1 receptor (Homo sapiens) (P43220 whole entry, looked up): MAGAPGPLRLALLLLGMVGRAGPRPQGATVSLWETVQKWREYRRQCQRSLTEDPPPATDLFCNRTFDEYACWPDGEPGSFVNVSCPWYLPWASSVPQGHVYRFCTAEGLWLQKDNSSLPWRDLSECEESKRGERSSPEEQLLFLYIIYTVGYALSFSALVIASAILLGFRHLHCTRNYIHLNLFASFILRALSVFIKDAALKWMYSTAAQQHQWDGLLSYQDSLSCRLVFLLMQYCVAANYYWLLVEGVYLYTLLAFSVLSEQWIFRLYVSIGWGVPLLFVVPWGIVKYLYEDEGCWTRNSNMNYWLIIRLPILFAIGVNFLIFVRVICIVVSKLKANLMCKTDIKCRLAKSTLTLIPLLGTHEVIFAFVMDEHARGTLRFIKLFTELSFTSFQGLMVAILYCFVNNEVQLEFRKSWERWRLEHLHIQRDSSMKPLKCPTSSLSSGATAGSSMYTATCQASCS

SMILES | activity change, negative = inhibition [%] | Potency
CC1(C(=O)NS(=O)(=O)c2cccc(F)c2)CCN1C(=O)c1cccc2ccccc12 (configuration not stated) | 25.7 | –
CC(=O)N1Cc2cc(C(=O)NCc3cccc(F)c3)nc(-c3cccc(C4=CCCC4)c3)c2[C@H]1CCO | -8.88 | –
CCN1C(=O)[C@H]2[C@@H](c3ccccc3)N[C@]3(CCCN(Cc4ccc(C)cc4)C3=O)[C@H]2C1=O | 13.6 | –
Clc1ccc(-c2cccc3nccn23)cc1 | 13 | –
Cc1ccc(S(=O)(=O)NCCC(=O)Nc2cccc(S(N)(=O)=O)c2)cc1C | 8.4 | –
CC1Oc2ccccc2N(Cc2cccnc2)C1=O (configuration not stated) | 20.6 | –
CC(C)Nc1nc(N(c2ccccc2)c2ccccc2)nc(-n2ccnc2)n1 | 0.283 | –
CC1CCCCN1C(=S)NCc1ccccc1 (configuration not stated) | 0 | –
O=C(c1ccccc1)C(O)(CN1CCCCC1)c1ccccc1 (configuration not stated) | 7.83 | –
CN1C[C@@H](CO)O[C@@H](n2cnc3c(N4CCN(CCO)CC4)ncnc32)C1 | -6.73 | –
CC(=O)N1CCN(Cc2cc(=O)oc3cc(C)ccc23)CC1 | 8.45 | –
CCOC(=O)C1=CC[C@@H](c2ccncc2)N(S(=O)(=O)c2ccc(C)cc2)C1 | -10.5 | –
Cn1nc(-c2ccccc2)c(CO)c1Sc1ccccc1 | -24 | –
CNS(=O)(=O)c1cccc(C(=O)NCC2CCCCC2)c1 | 14 | –
O=C1c2ccccc2C(c2nc3ccccc3[nH]2)N1c1ccccc1 (configuration not stated) | 19.2 | –
CCOc1c(Br)cc(/C=C2\C(=O)N(CCC#N)N=C2C)cc1OC | -9.5 | –
CN(Cc1ccccc1)C(=O)COC(=O)c1ccccc1Nc1ccccc1 | – | 12.6 µM (active)
O=C(CC[C@H]1O[C@@H](n2ccc(=O)[nH]c2=O)[C@H](O)[C@@H]1O)N[C@H](Cc1ccccc1)C(=O)NCCCN1CCCC1=O | 13.3 | –
Cc1ccc(C=O)c([B-](F)(F)F)c1 | -30.1 | –
Cc1cc(NC(=O)c2ccc(F)cc2)ccc1NC(=O)c1ccco1 | -2.68 | –
CC(C)n1cnc2c(Nc3cccc(Cl)c3)nc(N(CCO)CCCO)nc21 | – | 10 µM (active)
O=C1NC[C@H](CCCCN2C[C@H](Cc3ccc(O)cc3)N(CC3CCCCC3)C(=O)C2=O)N(CCc2ccccc2)C1=O | 17.3 | –
Oc1ccc(N2CCN(C(=S)NCc3ccccc3)CC2)cc1 | -61.1 | –

SMILES | activity change, negative = inhibition [%] | Potency
Cc1cc(Br)ccc1NC(=O)CCCOc1cc(=O)n(C)c2ccccc12 | 7.24 | –
Nc1cc(C(=O)N2CCN(c3ccccc3Cl)CC2)ccc1N1CC2CC(C1)c1cccc(=O)n1C2 (configuration not stated) | 1.93 | –
CCCCCn1nnnc1C1c2ccccc2C(=O)N1Cc1ccco1 (configuration not stated) | 15.6 | –
Cc1cc(C)c(S(=O)(=O)NN=C2c3ccccc3[C@H]3Cc4csc[n+]4[C@@H]23)c(C)c1 | 18.1 | –
CCc1nc(SCC(=O)Nc2ccccc2OC)n[nH]1 | 9.23 | –
CC1C(=O)N(Cc2cn(Cc3ccco3)nn2)CCS(=O)(=O)N1Cc1ccc(-c2cccc(CO)c2)cc1 (configuration not stated) | 8.69 | –
CCc1noc(C)c1C(=O)Oc1ccc(N(C)S(=O)(=O)c2ccc(C)c(C)c2)cc1 | – | 12.6 µM (active)
Cc1cccc(-c2nc(Nc3ccc(O)cc3)c3ccccc3n2)c1 | – | 2.82 µM (active)
COC(=O)c1ccc(Oc2nc(Nc3ccc(F)cc3)nc(N3CCCC3)n2)cc1 | 2.41 | –
Cc1cccc(S(=O)(=O)N(C)C[C@@H]2OCc3cnnn3CCCC(=O)N([C@H](C)CO)C[C@@H]2C)c1 | 4.72 | –
CC(=O)NC(c1ccccc1)c1nc(-c2ccccc2C)cs1 (configuration not stated) | 19.8 | –
COc1ccc(S(=O)(=O)NC(C)C)cc1C(=O)NC1CCCCC1 | – | inactive
CCOc1ccc(C(=O)Nc2ccc3nc4c(c(Nc5ccccc5OC)c3c2)CCCC4)cc1 | -16.8 | –
O=C(NNC(=O)C1CCN(c2ncccn2)CC1)c1ccccc1 | 13.1 | –
O=C1NC[C@@H](CCCCN2CCN(CCc3ccc(O)cc3)C(=O)C2=O)N(CC2CCCCC2)C1=O | 23.4 | –
Cc1nccn1-c1ccc(NC(=O)[C@H]2O[C@@H](n3ccc(=O)[nH]c3=O)[C@H](O)[C@@H]2O)cc1 | 8.26 | –
CC(C)c1ccc(CC(=O)N2CCC2(C)C(=O)NS(=O)(=O)c2ccc(C(C)(C)C)cc2)cc1 (configuration not stated) | -23.7 | –
CC(C)NC(=O)C1(C)CCCCN1Cc1cccc(C(F)(F)F)c1 (configuration not stated) | 1.63 | –
CN(Cc1ccccc1F)C(=O)C(Cc1ccccc1)NC(=O)c1ccccc1 (configuration not stated) | – | 11.2 µM (active)
CCSc1nsc(NC(=O)Nc2ccccc2OC)n1 | – | 11.2 µM (active)
Clc1ccc(COn2c(-c3ccc(Cl)cc3Cl)nc3ncccc32)cc1 | – | 10 µM (active)
O=C(C1=C[C@H](C2CC2)C[C@H](OCc2ccc(CO)cc2)O1)N1CCN(Cc2ccccc2)CC1 | 5.02 | –
Cc1ccc(S(=O)(=O)c2c(COC(=O)c3cccc(Cl)c3)c(-c3ccccc3)nn2C)cc1 | -8.24 | –

SMILES | activity change, negative = inhibition [%] | Potency
CSCCC(C(=O)NC(C)(C)C)n1c(-c2ccccc2)nc2ccccc21 (configuration not stated) | 11 | –
CC(C)CCOc1ccc(C(=O)Nc2cc(S(=O)(=O)N3CCOCC3)ccc2N2CCOCC2)cc1 | -10.7 | –
C=CC[C@@H](CC(=O)N[C@@H](CO)Cc1ccccc1)C(=O)N[C@H](COC(=O)[C@H](CC=C)CC(=O)OC(C)(C)C)Cc1ccccc1 | 18.1 | –
O=C(NCc1ccco1)c1cccc(-c2ccc3nncn3c2)c1 | 17.9 | –
O=C(CN1CCCCCC1)Nc1ccc(Br)cc1Br | – | 10 µM (active)
Cc1ccc([C@@H]2CC(=O)[C@@H]3CN(S(=O)(=O)c4ccc(C)cc4)[C@H](c4ccccc4F)C[C@@H]3N2S(=O)(=O)c2ccc(Cl)cc2)cc1 | -28 | –
CC(=O)Nc1ccc(NC(=O)c2cc3sccc3n2Cc2ccc(F)cc2)cc1 | -19.9 | –
COc1ccccc1NC(=O)[C@H](COCc1ccccc1)NC(=O)OC(C)(C)C | – | 10 µM (active)
CCOc1ccccc1C1CC(c2ccccc2)Nc2nc(N)nn21 (configuration not stated) | 4.9 | –
C[C@@H]1CN([C@H](C)CO)C(=O)c2cc(-c3ccc(F)cc3)cnc2O[C@H]1CN(C)C(=O)c1ccc(F)cc1 | -8.66 | –
COc1cc(OC)c(C(=O)N2CCCC2)cc1OC | 9.35 | –
Cc1ccc(NC(=O)c2cccc(S(=O)(=O)N3CCCc4ccccc43)c2)nc1 | – | 7.94 µM (active)
COc1ccc(NS(=O)(=O)c2cc(NC(=O)/C=C/c3cc(OC)c(OC)c(OC)c3)ccc2N2CCCCC2)cc1 | 5.85 | –
CCn1ccnc1CN1CCCC(C(=O)c2ccc3c4c(cccc24)CC3)C1 (configuration not stated) | – | 11.2 µM (active)
Cc1ccc(NC(=O)Cn2sc3ccccc3c2=O)cc1 | -7.13 | –
COc1ccc(C(=O)C(OP(=O)(OC)OC)c2ccccc2OC)cc1 (configuration not stated) | 5.29 | –
Clc1ccc(-c2cc(-c3ccccn3)on2)c(Cl)c1 | – | 5.62 µM (active)
CS(=O)(=O)c1cccc(-c2ccc3nncn3c2)c1 | 18.5 | –
Cn1c(=O)c2cc(NC(=O)NCCc3cccs3)ccc2n1Cc1cccc(C(F)(F)F)c1 | -22.3 | –
COc1ccccc1N1CCN(Cc2ccc(OC)c3ccccc23)CC1 | 0.582 | –
Cc1ccc(CN(N=Nc2nonc2N)c2nonc2N)c(C)c1 | – | 2.82 µM (active)
Cc1ccc(OCC(O)CN2CCN(CC(O)COc3ccc(C)cc3Cl)CC2)c(Cl)c1 (configuration not stated) | 3.12 | –
O=S(=O)(Cc1ccc(Cl)cc1Cl)c1ccc(Cl)cc1 | – | 12.6 µM (active)

SMILES | activity change, negative = inhibition [%] | Potency
O=C(CSc1ccc(-c2ccc(Br)cc2)nn1)NCC1CCCO1 (configuration not stated) | -7.03 | –
COCCNC(=O)C1(C)CCCN(Cc2cccc(F)c2)C1 (configuration not stated) | -17.9 | –
COc1ccc([C@H]2CC(=O)C[C@@H](CCn3cc(CC4CCCC4)nn3)O2)cc1 | 21.5 | –
COc1ccc(CC(=O)Nc2nc(-c3ccc(F)c(F)c3)cs2)cc1OC | – | 3.98 µM (active)
CN(C(=O)c1cccc(OC2CCN(S(=O)(=O)N(C)C)CC2)c1)C1CCOC1 (configuration not stated) | 20.4 | –
COC(=O)N/N=C/c1c[n+]([O-])c2ccccc2[n+]1[O-] | 8.56 | –
C=CC[C@@H](CC(=O)N[C@H](CO)Cc1ccccc1)C(=O)N[C@H](C)COC(=O)[C@@H](CC=C)Cc1ccc(F)cc1 | -24.5 | –
COc1ncnc2c1ncn2CCCNCCN1CCOCC1 | 6.67 | –
CC(=O)NCC(=O)N1CCCC(C(=O)c2ccc3c4c(cccc24)CC3)C1 (configuration not stated) | 8.71 | –
CCOC(=O)C1(C)CCCN(C(=O)c2ccc(F)c(Cl)c2)C1 (configuration not stated) | 10.9 | –
O=C(Nc1cccc(-c2cccc(Cl)c2)c1)C1CCN(C2CCC2)CC1 | – | 6.31 µM (active)
Cc1ccc(S(=O)(=O)NN=C2CC(C)(C)CC(=O)C2(C)C)cc1 | -13.3 | –
CC1(C(=O)Nc2ccc3c(c2)OCCO3)CN(S(C)(=O)=O)CC(=O)N1Cc1cccc(F)c1 (configuration not stated) | 6.12 | –
COc1ccc(CCNC(=O)Nc2ccc3c(c2)c(=O)n(C)n3C)cc1OC | 8 | –
O=C(Nc1ccc(S(=O)(=O)Nc2nccs2)cc1)c1cc(-c2ccncc2)nc2ccccc12 | 3.63 | –
CCN1C(=O)[C@@H]2[C@@H]3CN(S(=O)(=O)c4ccccc4C)[C@@H](c4ccc(Cl)cc4)[C@@H]3C(=O)C[C@@H]2C1=O | -3.42 | –
COc1ccc(CNC(=O)CN2C(=O)c3ccccc3S2(=O)=O)cc1 | -3.6 | –
CCOc1ccc(S(=O)(=O)N(CC(=O)NCC(F)(F)F)Cc2ccco2)cc1 | 16 | –
O=C(CSc1nnc2ccccn12)c1ccccc1 | 11.5 | –
Cc1ccc(Nc2c3c(nc4ccccc24)CCC3)cc1 | – | 5.62 µM (active)
CCOc1ccc(N(Cc2ccccc2)C(=O)c2nc(SCC)ncc2Cl)cc1 | – | 5.62 µM (active)
COc1ccc(C(=O)NC(=S)Nc2ccccc2N2CCN(S(C)(=O)=O)CC2)cc1OC | 19.1 | –
O=NN(CCCl)C(=O)NCCc1cccc[n+]1[O-] | 13.9 | –
